# Test results as given in PubChem BioAssay.
# “And” between values parts separate entries of the source, which are not always exact repeats. Identical values can stand only once. Records with an inconclusive call do not appear. The source made the active and inactive calls. Cut-off read from the data, not from the text of the source, unless noted: active = inhibition above about 80%; inactive = the rest.
# Assays:
# [1] = molecular target: Mitogen-activated protein kinase 7 (Homo sapiens) (UniProt Q13164); assay: ERK5 transactivation activators in reporter cells, primary screen, cell-based, HTS (AID 1508626;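 active = luciferase signal above three times the same-plate solvent-only control wells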;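 note: luciferase driven by Gal4-ERK5 fusion binding five Gal4 sites before minimal TATA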); conditions: HeLa Gal4-ERK5 transactivation, 18 h, at 5 µM, stronger effect = higher value
# Sequence of Mitogen-activated protein kinase 7 (Homo sapiens) (Q13164 whole entry, looked up, the tested form may be a part): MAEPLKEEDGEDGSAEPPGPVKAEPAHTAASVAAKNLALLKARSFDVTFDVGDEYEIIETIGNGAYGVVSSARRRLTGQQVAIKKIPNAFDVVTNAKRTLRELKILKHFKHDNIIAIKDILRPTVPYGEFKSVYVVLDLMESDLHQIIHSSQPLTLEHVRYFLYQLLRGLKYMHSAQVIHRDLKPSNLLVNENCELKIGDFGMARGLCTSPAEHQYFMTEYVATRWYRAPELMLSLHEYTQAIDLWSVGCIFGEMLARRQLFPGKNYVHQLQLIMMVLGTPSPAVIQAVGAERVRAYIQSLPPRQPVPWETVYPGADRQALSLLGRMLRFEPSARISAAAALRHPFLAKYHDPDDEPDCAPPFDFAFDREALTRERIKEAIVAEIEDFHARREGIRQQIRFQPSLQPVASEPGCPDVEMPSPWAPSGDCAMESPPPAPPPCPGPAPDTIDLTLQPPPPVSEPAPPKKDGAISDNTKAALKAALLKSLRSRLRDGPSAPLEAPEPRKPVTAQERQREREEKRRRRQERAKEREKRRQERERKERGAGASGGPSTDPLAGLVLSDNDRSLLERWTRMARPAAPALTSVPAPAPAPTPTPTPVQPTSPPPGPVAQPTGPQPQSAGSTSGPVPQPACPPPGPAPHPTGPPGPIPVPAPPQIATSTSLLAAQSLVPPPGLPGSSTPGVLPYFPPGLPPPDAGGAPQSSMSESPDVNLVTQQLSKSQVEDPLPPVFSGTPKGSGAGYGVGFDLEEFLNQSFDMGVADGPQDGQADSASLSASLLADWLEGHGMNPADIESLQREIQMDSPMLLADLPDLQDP
# [2] = hESC survival regulators, cell-based (AID 493140; call rule not given here;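 note: cells exposed to compounds for four days before counting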); conditions: human embryonic stem cell survival screen; stronger effect = higher value
# [3] = growth inhibition of DIPG glioma cells, dose response, cell-based, SU-DIPG-IV, MIPE4.0, CellTiter-Glo, qHTS (AID 1347063; cut-off not given, nearly all actives have AC50 up to about 30 µM;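 note: compound exposure lasted 48 hours before the viability readout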); conditions: SU-DIPG-IV viability, CellTiter-Glo ATP luminescence
# [4] = modifiers of HSF1 nuclear foci, imaging, Selleck Cancer Library (AID 1347162; in the data active = plate-normalised HSF1 focus index below about 0.46); conditions: human cells, at 10 µM; SSMD: measured here: HSF1 foci SSMD mean; cell count: measured here: cell number; plate-normalised HSF1 focus index: stronger effect = lower value
# [5] = LFS_MB_P medulloblastoma growth inhibition, cell-based, chromothripsis tumors, cisplatin or BGB combos (AID 1671449); conditions: LFS_MB_P medulloblastoma cells;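 note: cells exposed for 96 hours; 0% = vehicle DMSO and 100% = killing by high DMSO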
# [6] = HDN33 neuroblastoma growth inhibition, cell-based, chromothripsis tumors, cisplatin or BGB combos (AID 1671450); conditions: HDN33 neuroblastoma cells, stronger effect = higher value;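 note: cells exposed to compound for four days; 0% = vehicle DMSO and 100% = cell killing by high DMSO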
# [7] = ICB984 medulloblastoma cell growth inhibition, synergistic combos for chromothripsis tumors, cisplatin or BGB combos (AID 1671451; call rule not given here;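 note: cells exposed for 96 hours before readout; 0% = vehicle DMSO and 100% = killing by high DMSO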); conditions: ICB984 medulloblastoma cells, drug combinations, stronger effect = higher value
# [8] = HTB85 osteosarcoma cell growth inhibition, synergistic combos for chromothripsis tumors, BGB or cisplatin IC20 combos (AID 1671453); conditions: HTB85 osteosarcoma cells, drug combinations, stronger effect = higher value;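 note: cells exposed for 96 hours before readout; 0% = vehicle DMSO and 100% = high DMSO killing control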
# [9] = MDA-MB-436 breast carcinoma cell growth inhibition, synergistic combos for chromothripsis tumors, BGB or cisplatin combos (AID 1671458; call rule not given here;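 note: cells exposed for 96 hours; 0% = vehicle DMSO and 100% = killing by high DMSO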); conditions: MDA-MB-436 breast carcinoma growth inhibition, drug combinations, stronger effect = higher value
# [10] = growth inhibition of BT084 medulloblastoma cells, cell-based, ICGC_MB145, cisplatin and BGB IC40 combos (AID 1671461); conditions: drug combinations, stronger effect = higher value;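 note: cells exposed to drugs for 96 hours; 0% = vehicle DMSO and 100% = high DMSO full killing control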
# [11] = growth inhibition of RCMB18 medulloblastoma cells, cell-based, cisplatin and BGB IC40 combos (AID 1671462); conditions: stronger effect = higher value;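 note: cells exposed to compound for four days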
# [12] = growth inhibition of CRL1545 osteosarcoma cells, cell-based, cisplatin and BGB IC20 combos (AID 1671464); conditions: stronger effect = higher value;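 note: cells exposed to compound for 96 hours before readout; 0% = vehicle DMSO and 100% = high DMSO killing control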
# [13] = circadian clock period modulators, cell-based, LOPAC library, luminescence reporter (AID 2774; call rule not given here;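 note: values are relative to mean of DMSO wells on each plate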); conditions: circadian reporter cells, at 7 µM, actives lie on both sides
# [14] = tested on: Hepatitis C virus NS3 helicase; assay: HCV NS3 helicase inhibitors, primary screen, biochemical, fluorescence polarization, LOPAC1280 library (AID 687035; in the data active = inhibition above about 37%); conditions: Purified HCV NS3 helicase, Cy5-dT15 ssDNA binding fluorescence polarization; stronger effect = higher value; concentration not given here
# [15] = Cy5 fluorescence quenching or enhancement artefacts, artefact control for HCV NS3 helicase inhibitor project, biochemical, LOPAC1280 (AID 687037; call rule not given here); conditions: Cy5-DNA-NS3h complex fluorescence interference counterscreen
# [16] = phospholipid biosynthesis inhibitors in animal cells, primary screen, cell-based, LOPAC library, screen 4 (AID 1347384; call rule not given here); conditions: phospholipid biosynthesis inhibition screen, at 10 µM
# [17] = measured here: with BGB IC20 combination, at 0.5 µM
# [18] = measured here: with cisplatin IC20 combination, at 0.5 µM
compound,measurement,setting,value
CCOC(=O)c1ccc(O)cc1,luciferase signal,[1],64 AU (inactive)
NCCNCCNCCN,luciferase signal,[1],64 AU (inactive)
C[C@@]12C(=O)OC(=O)[C@]1(C)C1CCC2O1,survival,[2],0.417 (inactive)
Nc1nc(Cl)nc2c1ncn2[C@@H]1O[C@H](CO)[C@@H](O)[C@@H]1F,AC50,[3],0.0332 µM (active)
same,SSMD,[4],-4.45
same,cell count,[4],7490
same,plate-normalised HSF1 focus index,[4],0.84 (inactive)
same,inhibition,"[5]; at 0.5 µM, stronger effect = higher value",-3.9% (inactive) and -14.3% (inactive)
same,inhibition,"[5]; measured here: combination with BGB IC20, at 0.005 µM",-8.83% and 6.96%
same,inhibition,"[5]; measured here: combination with BGB IC40, at 0.005 µM",-20.3% and 1.78%
same,inhibition,"[5]; measured here: combination with BGB IC40, at 0.05 µM",-15.7% and -36.2%
same,inhibition,"[5]; measured here: combination with cisplatin, at 0.5 µM, stronger effect = higher value",-5.98% and 57.4%
same,inhibition,"[5]; measured here: combination with cisplatin, at 5 µM, stronger effect = higher value",71.4% and 96.1%
same,inhibition,"[6]; BGB combo, at 5 µM",93.3% and 87.1%
same,inhibition,[6]; at 0.5 µM,73.2% (inactive) and 66.1% (inactive)
same,inhibition,"[6]; cisplatin combo, at 5 µM",95.5% and 89.7%
same,inhibition,[6]; [17],77.5% and 72.5%
same,inhibition,[6]; [18],73.9% and 60.5%
same,inhibition,"[6]; single agent, at 5 µM",90.8% and 89.8%
same,inhibition,"[7]; BGB IC20 combo, at 0.005 µM",-17.9% and 1.1%
same,inhibition,"[7]; BGB IC40 combo, at 0.005 µM",-37% and -3.72%
same,inhibition,"[7]; BGB IC40 combo, at 0.05 µM",35.1% and 25%
same,inhibition,[7]; at 0.5 µM,-24.6% (inactive) and -23.6% (inactive)
same,inhibition,"[7]; cisplatin combo, at 0.05 µM",35.1% and 22.3%
same,inhibition,"[7]; cisplatin combo, at 0.5 µM",-35.6% and 1.18%
same,inhibition,"[7]; cisplatin combo, at 5 µM",0.299% and -46.4%
same,inhibition,"[7]; measured here: 5 uM single agent, at 5 µM",-18.8% and -11.5%
same,inhibition,[8]; at 0.5 µM,75.4% (inactive) and 77.9% (inactive)
same,inhibition,"[8]; measured here: with BGB IC20, at 0.5 µM",66.7% and 73.9%
same,inhibition,"[8]; measured here: with BGB IC20, at 5 µM",95.1% and 90.7%
same,inhibition,"[8]; measured here: with cisplatin IC20, at 0.5 µM",78% and 76.7%
same,inhibition,"[8]; measured here: with cisplatin IC20, at 5 µM",97.1% and 95.9%
same,inhibition,"[8]; single agent, at 5 µM",96.4%
same,inhibition,[9]; at 0.5 µM,45.3% (inactive) and 53.2% (inactive)
same,inhibition,"[9]; measured here: BGB combination, at 0.5 µM",39.5% and 52%
same,inhibition,"[9]; measured here: BGB combination, at 5 µM",65.6% and 67.5%
same,inhibition,"[9]; measured here: cisplatin combination, at 0.5 µM",40.6% and 46.8%
same,inhibition,"[9]; measured here: cisplatin combination, at 5 µM",87% and 90.6%
same,inhibition,[10]; at 0.5 µM,25.8% (inactive) and 24.8% (inactive)
same,inhibition,"[10]; cisplatin combination, at 0.5 µM",61.9% and 62.5%
same,inhibition,"[10]; cisplatin combination, at 5 µM",70.1% and 80%
same,inhibition,"[10]; measured here: BGB IC40 combination 0.05 uM, at 0.05 µM",-13.2% and 17.9%
same,inhibition,"[10]; single agent, at 5 µM",-3.16% and -6.18%
same,inhibition,[11]; at 0.5 µM,16.9% (inactive) and 18.5% (inactive)
same,inhibition,"[11]; cisplatin combo, at 5 µM",84.3% and 94.2%
same,inhibition,"[11]; measured here: BGB IC40 combination, at 0.05 µM",-16.1% and -7.68%
same,inhibition,"[11]; measured here: combination with cisplatin, at 0.5 µM",83.1% and 66%
same,inhibition,"[11]; single agent, at 5 µM",9.06% and 45.4%
same,inhibition,[12]; at 0.5 µM,7.42% (inactive) and 10.4% (inactive)
same,inhibition,[12]; [17],24% and 34.6%
same,inhibition,[12]; [18],-0.869% and -3.42%
same,inhibition,"[12]; single agent, at 0.05 µM",30.6% and -23.9%
same,inhibition,"[12]; single agent, at 5 µM",97.1% and 92.1%
COc1cc(N)c(Cl)cc1C(=O)NC1CCN(CCCOc2ccc(F)cc2)CC1OC (configuration not stated),survival,[2],0.75 (inactive)
OC1C(O)C(O)C(O)C(O)C1O (configuration not stated),luciferase signal,[1],40 AU (inactive)
CC1=C(C/C=C(\C)CCC[C@H](C)CCC[C@H](C)CCCC(C)C)C(=O)c2ccccc2C1=O,luciferase signal,[1],156 AU (inactive)
CC(C)CCCC(C)N (configuration not stated),luciferase signal,[1],56 AU (inactive)
CCN(CC)CCOc1ccc2c(c1)C(=O)c1cc(OCCN(CC)CC)ccc1-2,luciferase signal,[1],108 AU (inactive)
O=C(Nc1ccc(C(=O)O)c(O)c1)c1ccccc1,luciferase signal,[1],48 AU (inactive)
CN(C)CCCOc1nn(Cc2ccccc2)c2ccccc12,survival,[2],9 (inactive)
same,luciferase signal,[1],92 AU (inactive)
C[N+](C)(C)CCCCCCCCCC[N+](C)(C)C,period change,[13],0.03 h (inactive)
same,survival,[2],4 (inactive)
same,inhibition,[14],2% (inactive)
same,fluorescence ratio (interference),[15],1 (inactive)
same,outcome,[16],inactive
same,luciferase signal,[1],60 AU (inactive)
